# How the values were obtained:
# [1] = biological target: T1, Aspartate--tRNA(Asp/Asn) ligase (Mycobacterium tuberculosis (strain ATCC 25618 / H37Rv)) (UniProt P9WFW3); assay: Assay for Asp RNA synthetase-1 from Mycobacterium tuberculosis; assay type: functional; design: scale not given: direction of the effect not stated beside the values; conditions: 30 µM; also: in the data most compounds retested in dose-response had high values
# T1 sequence (whole entry): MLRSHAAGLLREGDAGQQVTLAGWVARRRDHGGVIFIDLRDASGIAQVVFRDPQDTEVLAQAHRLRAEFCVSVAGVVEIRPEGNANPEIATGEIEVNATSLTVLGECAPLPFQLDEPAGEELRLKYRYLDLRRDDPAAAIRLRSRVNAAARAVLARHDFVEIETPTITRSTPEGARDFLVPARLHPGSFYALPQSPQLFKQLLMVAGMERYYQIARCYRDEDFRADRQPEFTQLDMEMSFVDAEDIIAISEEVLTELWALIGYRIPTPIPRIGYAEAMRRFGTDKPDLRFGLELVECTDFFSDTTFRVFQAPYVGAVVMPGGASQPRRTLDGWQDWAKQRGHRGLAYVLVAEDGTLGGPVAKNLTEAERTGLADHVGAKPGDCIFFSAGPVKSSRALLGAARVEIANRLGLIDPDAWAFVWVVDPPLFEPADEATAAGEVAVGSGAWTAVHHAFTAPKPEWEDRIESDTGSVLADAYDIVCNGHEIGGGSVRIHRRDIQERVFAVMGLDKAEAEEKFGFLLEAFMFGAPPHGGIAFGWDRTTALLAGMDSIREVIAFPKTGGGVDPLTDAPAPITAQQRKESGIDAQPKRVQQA
# [2] = biological target: Shiga toxin 2 (Escherichia coli O157:H7) (UniProt P09385+P09386); assay: E. coli 0.157:H7 Shiga Toxin SOP - stx2 screening assay; assay type: functional; design: scale not given: direction of the effect not stated beside the values; conditions: 30 µM
Compound,Percent Effect [1] [%],Percent Effect [2] [%]
Cc1nccn1-c1cccc(C2CCCN(C(=O)c3cc[nH]n3)C2)n1 (centres undefined),-0.309,-32.7
O=C(Cn1cccnc1=O)NC(Cc1ccsc1)c1ccccn1 (centres undefined),-3.14,-4.55
Cc1nnc2n1CCN(C(=O)c1cc(C)n(-c3ccccn3)c1C)C2,4.19,32.2
N#Cc1ccc(OCCOc2ccccc2C(=O)N2CCOCC2)cc1,8.62,-58.2
Cc1ccc(C(CNCC2CC2)N2CCOCC2)s1 (centres undefined),3.84,-22.1
COc1ccc(CNC(=O)CNc2cc3c(cc2Cl)OCCCO3)cc1,2.02,0.898
O=S(=O)(Nc1cnn(C2CCOCC2)c1)c1c(F)cccc1F,2.52,1.54
OCC1CCCN1c1cc(NCCc2c[nH]c3ccccc23)ncn1 (centres undefined),11.5,-28.9
CCOc1ncccc1C(=O)NCCN(CC)C1CC1,0.335,9.33
Cc1csc(N2CCN(C(=O)CCc3ccccn3)CC2)n1,5.27,20.4
CN(C)C(CNC(=O)NCCc1cccc(O)c1)c1ccco1 (centres undefined),2.5,-5.55
Cc1cc(NC(=O)C(C)N2CCCN(c3nccs3)CC2)on1 (centres undefined),-2.75,4.75
Cn1cc(-c2nc(CN3CCc4c(ncn4C4CC4)C3)cs2)cn1,-0.0232,-83.4
CC(=O)N1CCN(Cc2csc(-c3cnn(C)c3)n2)CC1,-1.03,-1.47
Cc1ccc(-c2nc(CN3CCc4nn(C)c(=O)cc4C3)co2)cc1,40.1,-3.75
Cn1cc(N2CCC3(CCN(Cc4nccs4)C3)C2=O)cn1 (centres undefined),-0.749,-2.2
CCS(=O)(=O)c1ccccc1N1CCC(NC(=O)NC2CCCC2)CC1,-3,7.11
